Assay outcomes: PubChem, National Center for Advancing Translational Sciences (NCATS)
Rows were chosen to be rich in hits. Some 2.3% of all compounds tested hit in one or more screens of this group.
USP1-UAF1 inh: Inhibitors of USP1/UAF1: Primary Screen. recombinant USP1/UAF1, Ub-Rhodamine cleavage fluorescence. Potency, µM (series often up to 57.1 µM), most hits filed as inhibitors. 390,000 compounds, 0.23% hits; note: nearly all actives have a fitted effect of over 60% in size
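USP1/UAF1 complex (1 nM) preincubated 15 min at room temperature with compound, then Ub-Rho substrate (150 nM final) added. Kinetic fluorescence at 480/540 nm over 6 reads at 60 s intervals; 50 mM HEPES pH 7.8, 0.5 mM EDTA, 0.1 mg/ml BSA, 1 mM TCEP, 0.01% Tween-20.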
Tau fluor counter: Counterscreen qHTS for Inhibitors of Tau Fibril Formation, Fluorescence Polarization; tau K18 P301L Alexa594 fluorescence, heparin fibrillization; Potency, µM (top dose mostly 57.7 µM); 280,000 compounds, 0.93% hits; note: nearly all actives have a fitted effect of over 55% in size
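Human tau K18 P301L (15 uM unlabeled, 0.24 uM Alexa 594-labeled) in 100 mM sodium acetate pH 7 with 20 uM heparin, 6 hr at 37 C. ThT 30 uM added, 1 hr ambient; Alexa 594 FP and total fluorescence read at 555/632 nm.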
Tau FP inhib: qHTS for Inhibitors of Tau Fibril Formation, Fluorescence Polarization; K18 P301L tau heparin fibrillization, Alexa594 FP, 6 h; AID 1468, 2008; Potency, µM (top dose mostly 57.7 µM), actives largely listed as inhibitors; 280,000 compounds, 0.39% hits; note: nearly all actives have a fitted effect of over 55% in size
Target sequence (P10636 561-689 P618L limits assumed): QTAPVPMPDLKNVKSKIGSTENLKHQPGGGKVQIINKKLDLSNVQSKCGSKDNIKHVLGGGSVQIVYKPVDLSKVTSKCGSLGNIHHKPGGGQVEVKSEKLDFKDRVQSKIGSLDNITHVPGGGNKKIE
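Compound effects on tau fibrillization are measured by Alexa 594 fluorescence polarization (ex 555, em 632 nm). K18 P301L tau is used at 15 uM with 0.24 uM labeled tracer, and 20 uM heparin induces aggregation over 6 hr at 37 C.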
Coupling enz: qHTS Assay for Inhibitors of Fructose-1,6-bisphosphate Aldolase from Giardia Lamblia: Coupling assay counterscreen. 290,000 compounds, 0.67% hits. activity change, negative = inhibition, % at 58.2 µM, hits read low. coupling enzyme system counterscreen, AmpLite Red fluorescence; in the data active = activity change below about -30%
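Activity here indicates interference with the coupling reaction, not aldolase inhibition. Compounds at 57.5 uM final met coupling enzymes for 10 min at RT; substrate and AmpLite Red detection followed, with a 525/598 nm fluorescence read after 20 min.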
Tau ThT inhib: qHTS for Inhibitors of Tau Fibril Formation, Thioflavin T Binding | Potency, µM (top dose mostly 57.4 µM), hits mostly inhibitors | recombinant tau K18 P301L (four-repeat tau fragment), heparin-induced fibrillization, ThT fluorescence | Microtubule-associated protein tau (Homo sapiens), P10636 | 270,000 compounds, 2.1% hits; note: nearly all actives have a fitted effect of over 55% in size
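Aggregation was driven by heparin (20 uM final) acting on recombinant tau […] bearing P301L in 100 mM sodium acetate pH 7; fibrils were detected with Thioflavin T.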
A number is an active result; [ ] = dose if it differs, or a comment. Unless noted, calls come from the whole dose curve; as a rule, active = well fitted curve in the direction sought with a large enough effect; inconclusive = small, poorly fitted or top-dose-only effect, or another doubt; inactive = no such curve, though single readings can be large; an effect the other way counts as inactive or inconclusive.

CCOc1cc(NC(C)=O)ccc1C(=O)OC was read as Coupling enz inactive.
Cc1ccc(NC(=O)c2ccc3c(c2)NC(=O)c2ccccc2S3)cc1 was read as USP1-UAF1 inh inactive, Tau fluor counter inactive, Tau FP inhib inconclusive and Tau ThT inhib inactive.
`Cc1[nH][nH]c(=O)c1C(c1ccc(Br)cc1)c1c(C)[nH][nH]c1=O` gave USP1-UAF1 inh inactive and Coupling enz inactive.
`COc1ccc2[nH]c(C)c(CCNc3ccc(C(F)(F)F)cc3[N+](=O)[O-])c2c1` gave USP1-UAF1 inh inactive, Tau fluor counter 11.2µM[quencher], Tau FP inhib inconclusive, Coupling enz inactive and Tau ThT inhib inconclusive.
`N#C/C(=C\c1ccc(O)cc1)C(=O)NCc1ccccc1` gave USP1-UAF1 inh inactive and Coupling enz inactive.
For Cc1cc(C(=O)O)ccc1-n1c(C)cc(C=C2C(=O)c3ccccc3C2=O)c1C the results were USP1-UAF1 inh inactive, Tau fluor counter inactive, Tau FP inhib inactive, Coupling enz inactive and Tau ThT inhib 14µM.
`C[C@@H](c1ccccc1)N1C(=O)[C@H]2[C@@H]3[C@H](O)[C@H](O)CC(=O)[C@H]3CC[C@H]2C1=O` gave Tau fluor counter inactive[11.6 µM], Tau FP inhib inactive[11.6 µM], Coupling enz inactive and Tau ThT inhib inactive[11.5 µM].
`O=[N+]([O-])c1ccc(/C=C2\CCC(C3=CCCC3)=C2N2CCOCC2)cc1` gave USP1-UAF1 inh inactive, Tau fluor counter inconclusive, Tau FP inhib inconclusive, Coupling enz inactive and Tau ThT inhib 16µM.
`O=C(CN1C(=O)C2CC=C(Cl)CC2C1=O)N1CCOCC1` (centres undefined) gave USP1-UAF1 inh inactive, Tau fluor counter inactive, Tau FP inhib inactive, Coupling enz -36.0 and Tau ThT inhib inactive.
For C=C(C)COc1ccc(-c2[nH]ncc2-c2ccc(Br)cc2)c(O)c1 the results were USP1-UAF1 inh inactive, Tau fluor counter 10µM[quencher], Tau FP inhib 28.2µM, Coupling enz inactive and Tau ThT inhib inconclusive.
Screening COCCNC(=O)c1ccc(-n2c(-c3ccccc3)cc3c2CCCCC3)cc1 returned USP1-UAF1 inh inactive, Tau fluor counter inconclusive, Tau FP inhib 25µM and Tau ThT inhib inactive.
For CCc1nn(CC(=O)NCCCN2CCN(CC)CC2)c(=O)c2cc3occc3n12 the results were USP1-UAF1 inh inactive, Tau fluor counter inactive, Tau FP inhib inactive and Tau ThT inhib inactive.
CCN(CC)c1ccc(/C=N/NC(=O)Cc2cccs2)c(O)c1 was read as USP1-UAF1 inh inactive, Tau fluor counter 13µM[quencher], Tau FP inhib inactive, Coupling enz inactive and Tau ThT inhib inconclusive.
Cc1cccc(N2CCN(C(=O)Cn3sc4nc(C)cc(C)c4c3=O)CC2C)c1 (centres undefined) was read as USP1-UAF1 inh inactive, Tau fluor counter inactive, Tau FP inhib inconclusive, Coupling enz inactive and Tau ThT inhib 12.6µM.
`O=C(CCNc1ccc(F)cc1)c1cccc([N+](=O)[O-])c1` gave USP1-UAF1 inh inactive, Tau fluor counter 16µM[quencher], Tau FP inhib inactive, Coupling enz inactive and Tau ThT inhib inconclusive.
Screening COc1ccc(CCNC(=O)CS(=O)(=O)Cc2nc(-c3cccc(Cl)c3)oc2C)cc1OC returned USP1-UAF1 inh inactive, Tau fluor counter inactive, Tau FP inhib inactive and Tau ThT inhib inactive.
Screening Cc1cccc(NC2=C(NC(=O)c3ccccc3)C(=O)c3ccccc3C2=O)c1 returned USP1-UAF1 inh inconclusive, Tau fluor counter inactive, Tau FP inhib inactive, Coupling enz -41 and Tau ThT inhib inconclusive.
For CSC1=NSC2=NC(=O)/C(=C\c3cccs3)C(=N)N12 the results were USP1-UAF1 inh inactive, Tau fluor counter inactive, Tau FP inhib inactive, Coupling enz inactive and Tau ThT inhib 14.1µM.
For Fc1ccc(-c2nc3cnccn3c2NC2CCCC2)cc1 the results were USP1-UAF1 inh inactive, Tau fluor counter inactive, Tau FP inhib inactive[2.34 µM], Coupling enz inactive and Tau ThT inhib inactive.
Cc1c(NC(=O)/C(C#N)=C/c2ccc(-c3ccccc3Cl)o2)c(=O)n(-c2ccccc2)n1C was read as USP1-UAF1 inh inactive, Tau fluor counter inactive, Tau FP inhib inactive, Coupling enz inactive and Tau ThT inhib inconclusive.
For O=Cc1sc(=O)n(Cc2cccc(C(=O)O)c2)c1Cl the results were USP1-UAF1 inh inactive, Tau fluor counter inactive, Tau FP inhib 10µM, Coupling enz inactive and Tau ThT inhib 13µM.
For CCOc1cc(/C=C2\CN(C)C/C(=C\c3ccc(O)c(OCC)c3)C2=O)ccc1O the results were USP1-UAF1 inh inactive and Coupling enz inactive.
For O=c1oc(Nc2ccccc2Cl)nc2ccccc12 the results were USP1-UAF1 inh inactive, Tau fluor counter inactive, Tau FP inhib inactive, Coupling enz inactive and Tau ThT inhib inactive.
Cc1[nH]c2ccccc2c1C1(O)C(=O)N(Cc2ccccc2)c2ccc(Br)cc21 (centres undefined) was read as USP1-UAF1 inh inactive, Tau fluor counter 11µM[quencher], Tau FP inhib inactive and Tau ThT inhib inconclusive.
For O=C(Nc1ncccc1O)c1ccc(Oc2ccccc2)cc1 the results were USP1-UAF1 inh inactive and Coupling enz inactive.
For CC1(C)CC(=O)C2=C(C1)c1c(ccc3ccccc13)NC2c1ccc(C(=O)O)cc1 (centres undefined) the results were USP1-UAF1 inh inactive and Coupling enz inactive.
COc1ccc(CNc2ncncc2-c2cccc(NS(C)(=O)=O)c2)c(OC)c1 was read as Coupling enz inactive.
COc1ccc(S(=O)(=O)NCCS(=O)(=O)N2CCN(c3ccccc3F)CC2)cc1 was read as USP1-UAF1 inh inactive, Tau fluor counter inactive, Tau FP inhib inactive and Tau ThT inhib inactive.
For COC(=O)[C@@]1(C)CCC[C@@]2(C)c3ccc(O)c(C(C)C)c3CCC21 (some centres undefined) the results were Tau fluor counter 16µM[quencher], Tau FP inhib inactive, Coupling enz inactive and Tau ThT inhib inconclusive.
Screening O=C(CN1CCN(S(=O)(=O)c2ccc(F)cc2)CC1)N1CCOCC1 returned USP1-UAF1 inh inactive.
For COc1ccccc1N(C(=O)CCl)c1cn(C(C)=O)c2ccccc12 the results were USP1-UAF1 inh inactive, Tau fluor counter inactive, Tau FP inhib inactive, Coupling enz inactive and Tau ThT inhib inactive.
Screening O=C(Nc1ccc(F)c(Cl)c1)N1CC=C(c2c[nH]c3ccccc23)CC1 returned USP1-UAF1 inh inconclusive, Tau fluor counter 7.9µM[quencher], Tau FP inhib inconclusive and Tau ThT inhib 6.3µM.
COc1ccc2nc(NC(C)=O)sc2c1 was read as USP1-UAF1 inh inactive, Tau fluor counter inactive, Tau FP inhib inactive, Coupling enz inactive and Tau ThT inhib inactive.
Oc1ccc(/C=N/Nc2ccnc3cc(Cl)ccc23)c(O)c1O was read as USP1-UAF1 inh inconclusive and Coupling enz inactive.
